This is an account of results in the OligoGym collection.
Further: reference of the scale not given here.

One test deals with MAGOHB. The test can be described thus: pooled miR-30 sensor sort-seq; sequence = guide strand. Particulars: shRNA.
Take TACAATTTCAAGCTCCTGTCGG: the sensor-assay potency score (higher = more potent) was 0.0556.

ATATCTAAGCTTTCCGTCCGGC had a sensor-assay potency score (higher = more potent) of -0.264.

Regarding TTTCTGATCATCACATCATTTT, the sensor-assay potency score (higher = more potent) is -1.65.

The target in another test is MAGOH. The test is described as above. As to conditions: shRNA.
Sequence ATATCTTAACTTCCCGTCCGGT registered a sensor-assay potency score (higher = more potent) of -0.615.

Regarding TAAGCCTTCTGGATCCTTGGAT, the sensor-assay potency score (higher = more potent) worked out at 0.401.

As for TCCAATAAGACTGAAGACCAAA, the sensor-assay potency score (higher = more potent) was -1.96.

The sequence TTGATTGACATCAATAAGGGAA had a sensor-assay potency score (higher = more potent) of 0.101.

As for TAATAAAATACTCGTAAGCCTT, the sensor-assay potency score (higher = more potent) was -0.986.

TTTTCTGATCATGACATCATTC came in with a sensor-assay potency score (higher = more potent) of -1.16.

TTCTTGTAATTGCTGTTGTTGG gave a sensor-assay potency score (higher = more potent) of -1.26.

For TCTGATCATGACATCATTCTTG, the sensor-assay potency score (higher = more potent) was 0.0716.

For the sequence TATCTTAACTTCCCGTCCGGTC, the sensor-assay potency score (higher = more potent) was -1.04.

Turning to TTAACTTCCCGTCCGGTCGAAA, the sensor-assay potency score (higher = more potent) was -1.06.

Consider TCAAACTCCAGGAACTCGTGGC, for which the sensor-assay potency score (higher = more potent) was 0.562.

TTGGCATATCTTAACTTCCCGT displayed a sensor-assay potency score (higher = more potent) of -0.899.

A further test deals with MALL. Described as above. Particulars: shRNA.
Consider TTTCTCAGAAACAATCGTGGCA, for which the sensor-assay potency score (higher = more potent) amounted to 0.81.

Consider TAAGACAACAGGAACATCAAGG, for which the sensor-assay potency score (higher = more potent) was -0.729.

As to TAATGTAGTAAATTCTTGGGTC, the sensor-assay potency score (higher = more potent) came out at 0.801.

TAAATGTCCAAACAAAGTGTGG: the sensor-assay potency score (higher = more potent) is -1.11.

With TTGTAAAATCCAAACAAGTAAG, the sensor-assay potency score (higher = more potent) was -1.62.

As for TTCTCAGAAACAATCGTGGCAT, the sensor-assay potency score (higher = more potent) is 0.00713.

On to TTAATGTAGTAAATTCTTGGGT, for which the sensor-assay potency score (higher = more potent) is -0.194.

Take AATTAATGTAGTAAATTCTTGG: the sensor-assay potency score (higher = more potent) was -0.359.

AGTTTCTCAGAAACAATCGTGG: the sensor-assay potency score (higher = more potent) is -1.29.

AAACAAGTAAGACAACAGGAAC gave a sensor-assay potency score (higher = more potent) of -1.63.

In turn, TCTTTTGTAAAATCCAAACAAG displayed a sensor-assay potency score (higher = more potent) of -1.37.

The sequence TACAGGATGCCAGTGGTCCCGT had a sensor-assay potency score (higher = more potent) of -0.996.

For a further test, the target named is MAMSTR. Described as above. As to conditions: shRNA.
TGCTGGAGTCAGATAAGTCAGC came in with a sensor-assay potency score (higher = more potent) of -1.36.

TGCTGCGCTGGGCTTGACCGAG returned a sensor-assay potency score (higher = more potent) of -1.43.

As for TTAGGAAGCAACTGCGCCCTCC, the sensor-assay potency score (higher = more potent) was -0.483.

For TTGACCGAGCCCTGACGCCGGG, the sensor-assay potency score (higher = more potent) is -1.2.

In turn, TCGGCTTGGGGGTCTGCCCTGG returned a sensor-assay potency score (higher = more potent) of -0.566.

On to TGGAGTCAGATAAGTCAGCGGA, for which the sensor-assay potency score (higher = more potent) was -0.63.

Sequence TCCAGAGTCAGAGCCGCTGAGC displayed a sensor-assay potency score (higher = more potent) of -2.

With TAGACTTGGTCCCCGACACTGG, the sensor-assay potency score (higher = more potent) was -0.651.

With TGAAGTTCCAACTTGTGTGGGG, the sensor-assay potency score (higher = more potent) was 0.878.

For the sequence TTCCTGCAGCTCCTCCTCCAGA, the sensor-assay potency score (higher = more potent) was -1.58.

Take TTGTCTCCGATCCTGTGTCTGC: the sensor-assay potency score (higher = more potent) was -0.79.

For TCTGAAGTTCCAACTTGTGTGG, the sensor-assay potency score (higher = more potent) was -0.0798.
